Records with an inconclusive call do not appear. Active and inactive are the calls of the source. Unless noted, the call rests on the fitted dose curve; in most records, active means well fitted curve in the direction sought with a large enough effect in the repeat runs; inconclusive means weak or mixed curves; inactive means no such curve, though single readings can be large; an effect the other way counts as inactive or inconclusive.
What was measured:
[1] = qHTS assay for small molecule agonists of the p53 signaling pathway (AID 651631; calls by dose curve; further: nearly all actives have a fitted effect of over 15% in size; further: potency means the concentration at half of the fitted maximal effect)
Method in brief: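 HCT-116 cells carrying a stable p53 response element–beta-lactamase reporter were plated, rested 5 h at 37 °C, then exposed to compound in DMSO for 16 h at 37 °C; reporter activity was read as FRET substrate fluorescence after 2 h at room temperature.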

[2] = qHTS assay for small molecules that induce genotoxicity in human embryonic kidney cells expressing luciferase-tagged ATAD5 (AID 651632); further: nearly all actives have a fitted effect of over 15% in size
Method in brief: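 Concentration-response screen for ATAD5 upregulation in HEK293T luciferase reporter cells; 16 hr treatment at 37C, then luminescence after 30 min with Amplite at room temperature.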

[3] = qHTS assay for small molecule agonists of the p53 signaling pathway - cell viability (AID 651633; calls by dose curve; further: series mostly up to about 83 µM; nearly all actives have a fitted effect of over 30% in size)
Method in brief: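 p53RE-bla cells, seeded at 4,000 per well and rested 5 h at 37 C/5% CO2, received compounds in DMSO for 16 h at 37 C. CellTiter-Glo was then added, and luminescence was read after 30 min at room temperature to gauge cytotoxicity.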

[4] = qHTS assay for small molecules that induce genotoxicity in human embryonic kidney cells expressing luciferase-tagged ATAD5 - cell viability (AID 651634; calls by dose curve; further: nearly all actives have a fitted effect of over 25% in size)
Method in brief: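 15.5 hr compound or vehicle exposure of HEK293T cells expressing luciferase-tagged ATAD5 at 37C; live-cell protease activity is read by fluorescence after 30 min of CellTiter-Fluor.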

[5] = qHTS assay for small molecule disruptors of the mitochondrial membrane potential - cell viability (AID 720634; calls by dose curve;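 further: human HepG2 liver cancer cells; series mostly up to about 83 µM; nearly all actives have a fitted effect of over 20% in size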)
Method in brief: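 In this qHTS format, HepG2 cells plated overnight were pinned with compound, incubated 1 hr, and assayed for ATP luminescence with CellTiter-Glo after m-MPI dye addition.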

[6] = qHTS assay for small molecule disruptors of the mitochondrial membrane potential (AID 720635)
Method in brief: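 HepG2 cells (2,000/well) attached overnight at 37C, then took compound for 1 hr at 37C, 5% CO2. Mito-MPS dye was added for 30 min; fluorescence was read at 490/535 nm (monomers) and 540/590 nm (aggregates).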

[7] = qHTS assay to test for compound auto fluorescence at 590 nm (red) in HepG2 cells (AID 720674)
Method in brief: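 Intrinsic compound fluorescence in the red window (Ex/Em 540/590 nm) is measured in attached HepG2 cells exposed for 1 hr, DMSO vehicle as baseline, benchmarked to Rose Bengal sodium.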

[8] = qHTS assay to test for compound auto fluorescence at 535 nm (green) in HepG2 cells (AID 720675)
[9] = qHTS assay to test for compound auto fluorescence at 460 nm (blue) in HEK293 cells (AID 720678); further: potency means the concentration at half of the fitted maximal effect
Method in brief: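 Blue-channel (Ex/Em 405/460 nm) intensity measured in HEK293 cultures after overnight compound exposure at 37C; signal expressed relative to triamterene. Cells plated 2,000 per well in 10% dialyzed FBS medium and allowed 4-5 hr to attach.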

[10] = qHTS assay to test for compound auto fluorescence at 590 nm (red) in HEK293 cells (AID 720679)
Method in brief: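 Red-channel autofluorescence (Ex/Em 540/590 nm; Rose Bengal sodium reference) was measured after overnight 37C, 5% CO2 exposure of attached HEK293 cells, 2,000 per well in medium with 10% dialyzed FBS.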

[11] = qHTS assay to test for compound auto fluorescence at 535 nm (green) in HEK293 cells (AID 720680)
[12] = qHTS assay to test for compound auto fluorescence at 460 nm (blue) in HEK293 cell free culture (AID 720681); further: potency means the concentration at half of the fitted maximal effect
Method in brief: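 Test compounds were pinned into cell-free culture medium (DMEM with 10% FBS) and fluorescence was read directly at Ex/Em 405/460 nm. Signals were expressed as fluorescence equivalents of triamterene, with DMSO vehicle as control.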

[13] = qHTS assay to test for compound auto fluorescence at 535 nm (green) in HEK293 cell free culture (AID 720682)
Method in brief: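 Read-out: 485/535 nm fluorescence intensity, calibrated against fluorescein. Medium only (DMEM + 10% FBS, no cells); test compound or DMSO vehicle added by pintool before plate reading.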

[14] = qHTS assay to test for compound auto fluorescence at 590 nm (red) in HEK293 cell free culture (AID 720683)
Method in brief: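 Tox21 10K library compounds were pinned into cell-free DMEM with 10% FBS and fluorescence was read at excitation 540 nm. Activity is expressed as Rose Bengal sodium equivalency.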

[15] = qHTS assay to test for compound auto fluorescence at 590 nm (red) in HepG2 cell free culture (AID 720684)
Method in brief: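 Readout: intrinsic compound fluorescence at 590 nm emission after 540 nm excitation, scaled to Rose Bengal sodium. Matrix was cell-free MEM with 10% FBS; DMSO vehicle wells served as control.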

[16] = qHTS assay to test for compound auto fluorescence at 460 nm (blue) in HepG2 cell free culture (AID 720685); further: potency means the concentration at half of the fitted maximal effect
Method in brief: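 Cell-free plates of MEM plus 10% FBS received 23 nL compound or DMSO vehicle; blue-channel (405/460 nm) intensity scored against triamterene as reference fluorophore.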

[17] = qHTS assay to test for compound auto fluorescence at 535 nm (green) in HepG2 cell free culture (AID 720686)
[18] = qHTS assay to test for compound auto fluorescence at 460 nm (blue) in HepG2 cells (AID 720687); further: potency means the concentration at half of the fitted maximal effect
Method in brief: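 Cells (2,000/well in MEM with 10% FBS) attached overnight at 37 C, then were exposed to compound or DMSO for 1 hr at 37 C, 5% CO2. Fluorescence read at Ex/Em 405/460 nm, expressed as triamterene-equivalent signal.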

[19] = target: Glucocorticoid receptor (Homo sapiens) (UniProt P04150); test: qHTS assay to identify small molecule agonists of the glucocorticoid receptor (GR) signaling pathway (AID 720691; active means well fitted activation curve with a large enough effect in the signal ratio in the repeat runs, not every such curve was filed as active; the % refers to the signal ratio)
Method in brief: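 Measures GR pathway activation through a GRE-beta-lactamase reporter stably integrated in HeLa cells, with 18 h compound treatment at 37 C and fluorescence detection using a FRET substrate.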

[20] = target: Glucocorticoid receptor (Homo sapiens) (UniProt P04150); test: qHTS assay to identify small molecule antagonists of the glucocorticoid receptor (GR) signaling pathway (AID 720692; active means well fitted inhibition curve with a large enough effect in the signal ratio in the repeat runs, not every such curve was filed as active; the % refers to the signal ratio)
Method in brief: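 Tox21 10K library screened in concentration-response for blockade of dexamethasone (5 nM final)-induced GRE-bla reporter activity in HeLa cells; 18 h treatment, fluorescence read.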

Measured: Potency
Tags describe the fitted curve by direction and shape or compound fluorescence and quenching.

Sequence of Glucocorticoid receptor (Homo sapiens) (P04150 whole entry, looked up): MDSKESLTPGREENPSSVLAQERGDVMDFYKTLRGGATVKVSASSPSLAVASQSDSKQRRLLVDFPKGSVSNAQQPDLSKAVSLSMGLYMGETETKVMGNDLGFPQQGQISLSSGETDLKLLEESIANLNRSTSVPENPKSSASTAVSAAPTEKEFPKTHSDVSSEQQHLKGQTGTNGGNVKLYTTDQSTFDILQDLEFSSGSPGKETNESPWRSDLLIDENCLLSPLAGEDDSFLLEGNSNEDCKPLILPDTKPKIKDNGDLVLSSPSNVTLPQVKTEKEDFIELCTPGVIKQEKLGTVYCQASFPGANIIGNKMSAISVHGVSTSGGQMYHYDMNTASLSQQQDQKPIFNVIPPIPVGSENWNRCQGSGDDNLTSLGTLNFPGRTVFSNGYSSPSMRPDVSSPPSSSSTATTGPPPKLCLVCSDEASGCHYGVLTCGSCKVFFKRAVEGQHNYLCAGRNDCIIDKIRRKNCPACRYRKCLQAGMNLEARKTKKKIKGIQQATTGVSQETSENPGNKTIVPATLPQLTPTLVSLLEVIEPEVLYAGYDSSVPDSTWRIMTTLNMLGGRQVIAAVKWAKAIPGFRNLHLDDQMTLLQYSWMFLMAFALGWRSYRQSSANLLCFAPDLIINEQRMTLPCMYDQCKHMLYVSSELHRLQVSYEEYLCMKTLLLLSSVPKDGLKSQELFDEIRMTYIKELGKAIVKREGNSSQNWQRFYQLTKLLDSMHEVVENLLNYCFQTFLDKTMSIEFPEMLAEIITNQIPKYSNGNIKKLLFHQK

C=Cc1ccccc1C=C
inactive: all assays above

CCC(CC)C(C)CCOC(C)=O (stereo not given)
not listed: [17] | [19] | [20]
inactive: all other assays above

O[C@@H]([C@H](O)[C@H](O)CBr)[C@H](O)CBr
not listed: [19] | [20]
inactive: all other assays above

O=S(=O)(O)c1ccccc1/C=C/c1ccc(-c2ccc(/C=C/c3ccccc3S(=O)(=O)O)cc2)cc1
active: [1] 17.5 µM | [9] 5.01 µM [fluorescent] | [12] 6.31 µM | [16] 6.31 µM [fluorescent] | [18] 5.62 µM [fluorescent]
not listed: [6] | [19] | [20]
inactive: all other assays above

CC/C=C\CCCCCO
inactive: all assays above

CCCCCCCC
not listed: [14] | [15] | [17]
inactive: all other assays above

C=CC(C)(CCC=C(C)C)OC=O (stereo not given)
not listed: [16]
inactive: all other assays above

CCCCOC(=O)CO
not listed: [9] | [16]
inactive: all other assays above

CCc1ccc(Br)cc1
not listed: [16]
inactive: all other assays above

CCOC(=O)Cn1cccc1-c1nc(-c2ccc(OC)cc2)c(-c2ccc(OC)cc2)s1
active: [1] 29.8 µM
not listed: [8] | [20]
inactive: all other assays above

CC(=O)OCC=C(C)C
not listed: [16] | [20]
inactive: all other assays above

O=C(/C=C/c1ccc(O)c(O)c1)O[C@@H](C(=O)O)[C@@H](OC(=O)/C=C/c1ccc(O)c(O)c1)C(=O)O
not listed: [8] | [12] | [15]
inactive: all other assays above

c1ccc(SSc2ccccc2)cc1
not listed: [20]
inactive: all other assays above

C=Cc1cccc(C)c1
not listed: [6] | [20]
inactive: all other assays above

— PubChem BioAssay (Tox21)
